# PAFAH1B2 inh = inhibitors of human PAFAH1B2; P68402; recombinant PAFAH1B2, FP-rhodamine activity probe, fluorescence polarization; inhibition, % at 3.39 µM; 340,000 tested, 1.2% active; AID 492953;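 active means inhibition above the mean of all tested compounds plus 3 SD, cut at about 24% in these data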;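 further: 0% = enzyme with DMSO and 100% = wells lacking PAFAH1B2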
# pPAFAH FP inh = pPAFAH (human) enzyme inhibition | inhibition, % at 3.39 µM | Q13093 | AID 463082 | recombinant pPAFAH, FP-rhodamine probe fluorescence polarization | 330,000 tested, 1.5% active;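 active means inhibition above the mean inhibition across the screen plus 3 SD, cut at about 25% in these data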;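 further: inhibitors block binding of the rhodamine activity-based probe so polarization drops; 0% = enzyme with DMSO and 100% = wells lacking pPAFAH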
# Target sequence (Q13093 whole entry, looked up): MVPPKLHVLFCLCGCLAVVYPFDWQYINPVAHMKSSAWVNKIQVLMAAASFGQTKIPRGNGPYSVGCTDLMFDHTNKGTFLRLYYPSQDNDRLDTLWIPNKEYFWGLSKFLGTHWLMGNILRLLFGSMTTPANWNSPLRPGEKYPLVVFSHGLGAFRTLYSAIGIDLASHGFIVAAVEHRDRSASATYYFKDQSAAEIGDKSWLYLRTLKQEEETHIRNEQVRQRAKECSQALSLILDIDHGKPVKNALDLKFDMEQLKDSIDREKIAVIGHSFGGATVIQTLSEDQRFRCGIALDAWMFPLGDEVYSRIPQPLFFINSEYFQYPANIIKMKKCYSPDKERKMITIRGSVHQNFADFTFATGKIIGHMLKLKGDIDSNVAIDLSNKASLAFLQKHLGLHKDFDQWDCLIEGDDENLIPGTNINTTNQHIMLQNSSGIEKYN
# PAFAH1B3 inh = PAFAH1B3 (human) inhibition; AID 492972; inhibition, % at 3.39 µM; 340,000 tested, 0.28% active; recombinant PAFAH1B3, FP-rhodamine probe, fluorescence polarization;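 active means inhibition above the screen-wide average of all tested compounds plus 3 SD, cut at about 25% in these data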;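 further: 0% = enzyme with DMSO only and 100% = wells lacking PAFAH1B3 protein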
# PME-1 primary = PME-1 (human) inhibition. Q9Y570. recombinant PME-1, FP-Rh probe fluorescence polarization. inhibition, % at 5.9 µM. 320,000 tested, 0.53% active;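 active means inhibition above the campaign mean of all compounds plus 3 SD, cut at about 26% in these data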;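 further: competitive labeling of PME-1 active site by serine hydrolase directed probe; 0% = PME-1 with DMSO and 100% = wells lacking PME-1 enzyme; inhibitors block probe labeling so polarization falls and inhibition rises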
# Fam108B counter = blocks mouse Fam108B hydrolase in RBBP9 counter-screen | inhibition, % at 9.51 µM | 300,000 tested, 0.33% active | AID 1947 | recombinant Fam108B, FP-Rh probe fluorescence polarization;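 active means inhibition above the screen mean inhibition plus 3 SD, computed separately per campaign, cut at about 18% in these data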;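 further: inhibitors lower polarization as less probe binds the enzyme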
# PAFAH2 FP inh = PAFAH2 (human) inhibition | recombinant PAFAH2, FP-rhodamine activity probe, fluorescence polarization | inhibition, % at 3.39 µM | AID 492956 | Q99487 | 340,000 tested, 0.99% active;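 active means inhibition above the mean over all tested compounds plus 3 SD, cut at about 30% in these data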;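 further: inhibitors block probe labeling of enzyme so polarization drops; 0% = enzyme with DMSO and 100% = wells lacking PAFAH2 protein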
# * marks the source's active call; other numbers are inactive results; . = no result shown. Hits are enriched below; roughly 2.9% of the tested compounds scored in any of these assays.
SMILES,PAFAH1B2 inh,pPAFAH FP inh,PAFAH1B3 inh,PME-1 primary,Fam108B counter,PAFAH2 FP inh
COc1ccc(C(=O)COC(=O)[C@@H](NS(=O)(=O)c2ccccc2)C(C)C)cc1,6,2,14,.,.,0
C[C@H](CO)N1C[C@H](C)[C@@H](CN(C)C(=O)Nc2ccc(C(F)(F)F)cc2)Oc2ccc(NC(=O)Nc3ccc(C(F)(F)F)cc3)cc2C1=O,-34,-33,-66,.,.,-52
O=C(CSc1nnc(CNC(=O)c2ccc(F)cc2)o1)Nc1nccs1,1,-3,7,5,0,9
S=c1[nH]nc(CCSCc2ccccc2)n1-c1ccccc1,28*,4,8,-1,-5,11
O=C(NCCCN1CCCC1=O)c1ccccc1OCc1ccc(Cl)cc1Cl,-2,5,4,.,.,4
O=C(COC(=O)CCNS(=O)(=O)c1ccc(Cl)cc1)NCc1ccco1,14,27*,2,-2,-1,3
COc1cccc([C@@H]2CC=C(C(=O)O)[C@H](c3ccc(F)cc3)N2S(=O)(=O)c2ccc(C)cc2)c1,26*,-4,17,-4,3,-3
CC(=O)c1cccc(NC(=S)N2CCN(S(=O)(=O)c3ccc(F)cc3)CC2)c1,8,7,6,2,1,2
COc1ccc([C@@H]2CC=C(C(=O)O)[C@H](c3cccc(Cl)c3)N2S(=O)(=O)c2ccccc2C)cc1,26*,2,7,3,-1,3
CC(=O)NCCC(=O)Nc1ncc(S(=O)(=O)c2ccc([N+](=O)[O-])cc2)s1,26*,-1,7,-1,0,5
CCOC(=O)NC1(Nc2cccc(Cl)c2)Oc2ccccc2O1,-3,33*,8,-2,2,-3
Cc1c(NC(=O)C(C)OC(=O)c2ccc(NC(=O)CC#N)cc2)c(=O)n(-c2ccccc2)n1C (stereo not given),0,6,0,-4,3,4
O=c1c2ccccc2sc2ccc(NCCCN3CCOCC3)cc12,-11,16,9,9,8,7
Nc1c(C(=O)Nc2cccc(C(=O)O)c2)sc2nc3c(cc12)CCCC3,7,5,12,26*,5,15
CC(C)C(OC(=O)c1nsc(Cl)c1Cl)C(=O)NCc1ccccc1 (stereo not given),5,26*,6,1,0,11
O=C(O)CCn1cc(C(=O)O)c(-c2ccccc2)n1,0,1,1,-4,-2,2
COc1ccc(C(=O)NCc2ccccc2)cc1S(=O)(=O)N1CCCc2ccccc21,6,2,-7,-1,-2,-2
O=C(Nc1ccc(S(=O)(=O)Nc2nccs2)cc1)c1cccc(F)c1,4,0,-1,-3,2,-2
O=C(COC(=O)CC12CC3CC(CC(C3)C1)C2)Nc1ncc(Cl)cc1Cl,13,27*,-4,0,3,20
CC1C/C(=N/N=C2/NC(=O)CS2)CC(C)(C)C1 (stereo not given),76*,4,-4,-2,4,-5
CC(C)C(=O)NC(c1ccc(Cl)cc1Cl)c1ccc2cccnc2c1O (stereo not given),-1,26*,9,0,5,-12
CC1CCN(S(=O)(=O)c2ccc3c(c2)oc(=O)n3C)CC1,25*,0,6,-1,1,-6
O=C(N[C@@H](Cc1ccccc1)C(=O)N1CCN(S(=O)(=O)c2ccc(F)cc2)CC1)c1ccco1,24*,.,12,.,.,3
Cn1c(NCCN2CCOCC2)nc2c1c(=O)n(Cc1cccc(Cl)c1)c(=O)n2C,28*,5,-1,6,3,3
O=S(=O)(c1ccccc1Cl)N1CCC(Cc2ccccc2)CC1,0,0,-2,-4,-5,6
SMILES,PAFAH1B2 inh,pPAFAH FP inh,PAFAH1B3 inh,PME-1 primary,Fam108B counter,PAFAH2 FP inh
C=CCOc1c(/C=N\NC(N)=O)cccc1OC,8,2,10,1,-2,-1
COc1cc2c(cc1NC(=O)c1cccnc1)oc1ccccc12,2,9,-6,28*,14,-3
O=[N+]([O-])c1ccc(Sc2cccc[n+]2[O-])c2nonc12,56*,.,83*,.,.,90*
OC(c1ccc(Cl)cc1)c1nnc(-c2ccccc2)o1 (stereo not given),24*,-2,0,1,1,3
O=C(CCN1C(=O)/C(=C/c2ccccc2)SC1=S)N[C@@H](CO)Cc1ccccc1,43*,1,3,-5,-6,-5
Cc1ccc(C(=O)NC2CCCc3ccccc32)o1 (stereo not given),2,4,4,3,0,0
CCOC(=O)c1c(C)[nH]c(C2=NNC(=Nc3ccccc3)SC2)c1C,-5,.,-1,.,.,-2
O=S1(=O)CCOC[C@H](c2ccccc2)N1Cc1ccccc1F,29*,3,3,-6,3,-5
COCC(=O)Nc1ncc(S(=O)(=O)c2ccc([N+](=O)[O-])cc2)s1,28*,3,10,-3,-5,6
Cc1ccc(S(=O)(=O)NCC(=O)NNC(=O)c2ccccc2Cl)cc1C,8,-2,5,.,.,3
CC[C@]12c3[nH]c4cc(CCC(=O)N(C)C)ccc4c3CCN1C(=O)[C@@H](CC(=O)NC/C=C(\C)CCC=C(C)C)C[C@@H]2C(=O)N1CCN(C(=O)c2ccco2)CC1,4,34*,7,.,.,4
CC1CCc2c(sc(NC(=O)c3c([N+](=O)[O-])cnn3C)c2C(N)=O)C1 (stereo not given),4,.,10,.,.,5
CCOc1cc(/C=N/NC(=O)c2nnn(-c3nonc3N)c2C)ccc1OCc1cccc(F)c1,-1,4,0,0,-2,-3
O=C(NCCCN1CCOCC1)c1cccc(NS(=O)(=O)c2ccc(Br)cc2)c1,25*,0,0,6,.,1
c1csc(C2Nc3cccc4cccc(c34)N2)c1,11,10,30*,5,11,-1
COC(=O)C1=CN(c2cccc(C)c2)C=C(C(=O)OC)C1c1cc(OC)c(O)c([N+](=O)[O-])c1,16,29*,11,12,7,7
C/C(=N\Nc1cccc([N+](=O)[O-])c1)c1ccccc1O,10,6,10,45*,8,-2
CCCSc1nnc(NC(=O)CSc2sc3c(O)cc(=O)[nH]c3c2C#N)s1,16,43*,15,-25,6,37*
CC(=O)Nc1nc(-c2ccc3c(c2)CCN3S(C)(=O)=O)cs1,-4,-2,1,-3,-2,1
C[C@]12C(=O)N(c3ccc(F)cc3)C(=O)N1[C@H]1c3ccccc3OC[C@@H]1[C@H]2c1ccccc1,0,2,8,.,.,-5
CN1CCN(S(=O)(=O)c2ccc(N3CCN(c4ccc(O)cc4)CC3)c([N+](=O)[O-])c2)CC1,16,4,-9,1,6,4
COc1cccc(C(CNC(=O)C2CCN(C(=O)Nc3ccccc3)CC2)N(C)C)c1 (stereo not given),2,4,-3,2,.,-4
CCCOc1ccc(C(=O)ON=C2CCN(C)CC2)cc1,4,26*,-4,0,5,78*
C=CCNc1nc(C(=O)OCC(=O)NCc2cccc(Cl)c2)cs1,2,25*,4,2,.,29

# High-throughput results deposited in PubChem BioAssay by The Scripps Research Institute Molecular Screening Center.
